Bioassay records as filed in PubChem BioAssay.
Anesthetic bind: candidate novel general anesthetic via apoferritin binding; P02791; apoferritin/1-aminoanthracene competitive binding, fluorescence; Potency, µM (series often up to 77.5 µM), hits mostly inhibitors; 0.074% of 350,000 active; AID 485281; note: nearly all actives have a fitted effect of over 20% in size
Target sequence (P02791 2-175 limits assumed): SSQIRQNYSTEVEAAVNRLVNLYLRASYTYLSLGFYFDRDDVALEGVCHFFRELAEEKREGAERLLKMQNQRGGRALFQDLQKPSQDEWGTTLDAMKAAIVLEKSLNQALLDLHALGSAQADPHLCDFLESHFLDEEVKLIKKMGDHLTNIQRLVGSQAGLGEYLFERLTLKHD
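Read-out: endpoint 1-AMA fluorescence, excitation 380 nm and emission 535 nm, after compounds sit 10 min at room temperature with 10 uM horse-spleen apoferritin in 50% saturated 1-AMA/PBS. Values come from four-parameter Hill fits.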
IL2 activator: activators of IL-2. 0.065% of 360,000 active. activation, % (series mostly up to about 46 µM). IL-2 activation reporter assay, cell-based qHTS; stimulated with anti-CD3/CD4/CD28 beads; in transgenic mouse T cells; in the data active = activation above about 50%; inconclusive = mostly about 30% to 49%
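First, unstimulated transgenic mouse T cells were exposed to compound for 60 min. Next, anti-CD3/anti-CD4-coated beads with anti-CD28 were added. Finally, after 18 h at 37 degrees C, EGFP and DsRed were imaged.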
BRCA1 expr act: activators of BRCA1 expression; Potency, µM (highest dose often 46.1 µM), most hits filed as activators; 1.1% of 380,000 active; MCF7-BRCA1-FFLuc reporter, luminescence, 48 h; response scale: scaled: vehicle 0%, 10 µM genistein 100%; note: nearly all actives have a fitted effect of over 80% in size
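First, MCF7-BRCA1-FFLuc cells (2000/well) attach for 2 h; next, compounds are pin-added and incubated 48 h at 37 °C; finally, luciferase reagent is added and luminescence read after 15 min.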
PKM2 activator: increases activity of human pyruvate kinase M2 | P14618 | purified PKM2, Kinase-Glo ATP luminescence, activation; response scale: 0% is enzyme alone, no compound | Potency, µM (doses to about 57.5 µM), most hits filed as activators | 0.34% of 260,000 active | AID 1631; note: nearly all actives have a fitted effect of over 55% in size
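Purified hPK-M2 (>95%) run at intermediate activity with 0.1 mM ADP and 0.5 mM PEP in 50 mM imidazole pH 7.2, KCl, MgCl2; 1 h room temperature. ATP formed read by Kinase-Glo luminescence; normalized to uninhibited and no-enzyme controls.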
Integrin act MD: integrin-mediated muscular dystrophy alleviation activation; alpha7betagal myoblasts, beta-gal FDG fluorescence, 48 h; 0.064% of 350,000 active; Potency, µM (titrated, usually from 38.3 µM), hits mostly activators; note: nearly all actives have a fitted effect of over 60% in size
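Alpha7betagal+/- myoblasts (passage 13) were plated 16-24 hr, then exposed to compounds (1:260 dilution of DMSO stock) for 48 hours at 37C. After MPER lysis, β-galactosidase reporter activity was read as FDG fluorescence (ex 480/em 540) after 30 minutes.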
Large screens that a line does not name were inactive. Most compounds without a hit are left out; they make up all but 1.3% or so of the library. Unless noted, calls come from the whole dose curve; as a rule, active = well fitted curve in the direction sought with a large enough effect; inconclusive = small, poorly fitted or top-dose-only effect, or another doubt; inactive = no such curve, though single readings can be large; an effect the other way counts as inactive or inconclusive.

Cc1cccc(-n2[nH]c(C)c(C=Nc3ccc4[nH]c(=O)[nH]c4c3)c2=O)c1	IL2 activator inconclusive
Cc1ccc(Nc2nc(C(=O)N3CCC(C(=O)N4CCN(C)CC4)CC3)cs2)cc1	none
O=c1cc(-c2ccc(O)cc2)oc2cc(O)cc(O)c12	BRCA1 expr act 22µM (no result: PKM2 activator, Integrin act MD)
CC[C@H](C)[C@H](NC(=O)[C@H](Cc1ccc(O)cc1)NC(=O)[C@@H](NC(=O)[C@@H](N)CCCN=C(N)N)C(C)C)C(=O)N[C@@H](Cc1cnc[nH]1)C(=O)N1CCC[C@H]1C(=O)N[C@@H](Cc1ccccc1)C(=O)O	none (no result: IL2 activator, BRCA1 expr act, PKM2 activator, Integrin act MD)
CCN(CC)CCCNc1oc(/C=C/c2ccc(OC)c(OC)c2)nc1C#N	none (no result: IL2 activator, BRCA1 expr act, PKM2 activator, Integrin act MD)
CCOc1ccc(CCNC(=O)c2nc(-c3cccc(F)c3)n3c2CCCCC3)cc1OCC	none (no result: IL2 activator, BRCA1 expr act, PKM2 activator, Integrin act MD)
O=C(/C=C/c1cccs1)Nc1cccnc1	BRCA1 expr act 11µM
Cc1occc1C(=O)N/N=C/C=C/c1ccccc1	BRCA1 expr act 10µM, Integrin act MD inconclusive
CON(C)C(=O)/C=C/c1ccc([B-](F)(F)F)cc1	BRCA1 expr act 14µM (no result: Anesthetic bind, PKM2 activator)
O=c1cc(-c2ccc(O)cc2)oc2ccc(O)cc12	BRCA1 expr act 2.8µM
COc1ccc2[nH]c3c4c(ccc3c2c1)C(=O)C=CC4=O	PKM2 activator 1.3µM
CC(=O)[C@H]1[C@H](C#N)CC2C3CC=C4C[C@@H](O)CCC4(C)C3CCC21C (stereo not given in full)	none (no result: IL2 activator, BRCA1 expr act, PKM2 activator, Integrin act MD)
O=C(c1cc2ccccc2o1)N1CCCCCC1	BRCA1 expr act 8.91µM
Oc1ccccc1C1C=C(c2ccc3c(c2)OCO3)NC(c2cccc(Br)c2)N1 (stereo not given)	none (no result: Anesthetic bind, IL2 activator, PKM2 activator, Integrin act MD)
CCSc1ncc(Cl)c(C(=O)Nc2sc3c(c2C(=O)NCCOC)CCCC3)n1	none (no result: Anesthetic bind, IL2 activator, PKM2 activator, Integrin act MD)
CCOc1ccc(-c2n[nH]c(C(=O)NN)c2C)cc1	BRCA1 expr act 10µM
COc1cc2c(cc1OC)CN(S(=O)(=O)c1ccc3c(c1)OCCO3)CC2	PKM2 activator 8.9µM
CCCCSC(=O)Nc1ccccc1	Anesthetic bind 13µM
COc1cc(CNCc2ccccn2)ccc1OCc1ccc(Cl)cc1Cl	Anesthetic bind 20µM
C/C(=N/NC(=O)c1ccoc1C)c1ccc(NC(=O)C2CCCC2)cc1	BRCA1 expr act 5.62µM
Cc1ccc(S(=O)(=O)N2CCOCC2)cc1NC(=O)COC(=O)c1ccco1	IL2 activator 81 (no result: Anesthetic bind, PKM2 activator)
Cc1ccccc1C(=O)Nc1ccc2c(c1)nc(CCNC(=O)c1ccco1)n2C	none (no result: PKM2 activator)
COc1cc(C2Nc3ccccc3C(=O)N2c2ccc(Cl)cc2)c(Cl)cc1OCC(=O)O (stereo not given)	BRCA1 expr act 2.8µM
Cc1c(/C=C/C(=O)c2ccc(O)cc2)cnn1C	BRCA1 expr act inconclusive
Cc1cccc2cc(C(c3nnnn3C(C)(C)C)N3CCN(C(=O)c4ccco4)CC3)c(=O)[nH]c12 (stereo not given)	none
Nc1ccc(C(=O)Oc2ccc([N+](=O)[O-])cc2)cc1	PKM2 activator 40µM
COc1ccc(/C=N/N2CCOCC2)cc1OCc1ccccc1	none
O=C(O)CSc1ncnc2sc(-c3ccccc3)cc12	none
CCN(CC(=O)NCc1ccc(F)cc1)C(=O)/C=C/c1ccco1	PKM2 activator 13µM
S=C(c1ccc(-c2ccccc2Cl)o1)N1CCOCC1	BRCA1 expr act 7.1µM
Cc1nn(-c2ccc(F)cc2)c(-n2cccc2)c1C(=O)NCCc1ccc(Cl)cc1	none (no result: IL2 activator, PKM2 activator, Integrin act MD)
Cc1ccc(S(=O)(=O)N2CCN(c3nc(-c4ccc(C)s4)nc4ccccc34)CC2)cc1	none (no result: Anesthetic bind, IL2 activator, PKM2 activator, Integrin act MD)
CC(C)Cn1c(-c2cccs2)nc2ccccc21	none
Cc1nn2c(-c3ccccc3)ccnc2c1-c1ccccc1	Anesthetic bind inconclusive, BRCA1 expr act 7.1µM
COc1ccc(-c2nc3ccccc3nc2-c2ccccc2)cc1	none
CC(C)(C)Nc1nc(Cl)nc(Nc2ccccc2)n1	BRCA1 expr act 11µM
COc1cc2c(c(OC)c1OC)-c1c(cc(OC)c(OC)c1OC)CC(C)C(C)C2 (stereo not given)	none (no result: IL2 activator, BRCA1 expr act, PKM2 activator, Integrin act MD)
Cc1ccc2c(C)c(C(=O)N(C)C(C)c3ccncn3)oc2c1C (stereo not given)	none
Cc1cccc2c(=O)[nH]c3c(-c4nc(-c5ccc(Cl)cc5)cs4)c(O)cn3c12	none (no result: Anesthetic bind, IL2 activator, PKM2 activator, Integrin act MD)
Cc1ccc(NC(=O)CSc2nnc(-c3ccccc3)n2C)cc1	none (no result: Anesthetic bind, IL2 activator, PKM2 activator, Integrin act MD)
Nc1cc(C2CCCC2)nn1-c1ccccc1	BRCA1 expr act 10µM
C/C(=N\NC(=O)c1nn(C)c(C)c1Br)c1ccc(NC(=O)C2CCCC2)cc1	BRCA1 expr act 5.01µM (no result: PKM2 activator)
CCC(=O)NCCc1nc2cc(NC(=O)COc3ccccc3)ccc2n1C	BRCA1 expr act 8.9µM
